NOMO-1 viab – STK33 inhibitor candidate reducing NOMO-1 cell viability | AID 2330 | actives 7.5% (n = 37,000) | NOMO-1 AML viability, CellTiter-Glo luminescence, 72 h | inhibition, % (test concentration not listed); in the data active means inhibition above about 80%; inconclusive means no clear call, values can overlap the other calls
Hedgehog inh – blocks Sonic Hedgehog signaling. AID 2313. inhibition, % (no concentration beside the values). actives 2.1% (n = 22,000). Shh-LIGHT2 Gli-luciferase reporter, 30 h;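 active means mean inhibition across valid replicates above about 65%, limit read from the data; inconclusive means mean under the limit, yet half or more replicates past it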;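 further: pathway switched on by Shh-conditioned medium diluted 1 in 25 in low serum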
MITF inh – MITF inhibition. inhibition, % (no concentration beside the values). actives 0.28% (n = 37,000). TRPM1 promoter luciferase, luminescence, 24 h; in the data active means inhibition above about 85%; inconclusive means no clear call, values can overlap the other calls; inactive means below about 68%;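 further: human melanocyte line stably carrying TRPM1 promoter luciferase reporter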
Large screens that a line does not name were inactive; ! = a repeat was not active. Shown are actives, neighbours in structure and some others; about 7.9% of the full set was active somewhere.

CC(NC(=O)c1ccccc1)c1nc2ccccc2n1Cc1ccc(Cl)cc1Cl (stereo not given)	none (no result: Hedgehog inh)
C[C@H]1CN([C@@H](C)CO)C(=O)c2cccc(NS(=O)(=O)c3cn(C)cn3)c2O[C@@H]1CN(C)CC1CC1	none
c1ccc(-n2c(SCc3nc4ccccc4s3)nnc2-c2cccs2)cc1	none (no result: Hedgehog inh)
C[C@H]1CN([C@@H](C)CO)C(=O)c2cccc(NC(=O)c3nc4ccccc4s3)c2O[C@@H]1CN(C)Cc1ccc(Oc2ccccc2)cc1	none
Cc1ccccc1Cn1cc(NC(=O)C2CC(c3ccc(Cl)cc3)=NO2)cn1 (stereo not given)	none (no result: Hedgehog inh)
Cc1c(NC(=O)COc2ccc(C(C)C)cc2)cccc1C(=O)O	none (no result: Hedgehog inh)
O=Nc1c(O)n(CC(=O)Nc2ccccc2)c2ccccc12	none
COc1cc(O)c2c(c1)O[C@H](c1ccc(O)cc1)[C@@H](O)C2=O	none (no result: NOMO-1 viab, MITF inh)
C[C@@H]1CCCCO[C@@H](CN(C)Cc2ccc3c(c2)OCO3)[C@@H](C)CN([C@H](C)CO)C(=O)c2cc(NC(=O)Nc3ccc4c(c3)OCO4)ccc2O1	Hedgehog inh 68
COc1ccccc1N1CCN(CCCCNC(=O)c2ccc(-c3ccc(C(C)=O)cc3)cc2)CC1	Hedgehog inh 92.1
Cc1ccc(S(=O)(=O)Nc2ccc3c(c2)C(=O)N([C@H](C)CO)C[C@@H](C)[C@@H](CN(C)Cc2ccc(-c4ccccc4)cc2)O3)cc1	NOMO-1 viab 121.6 (no result: Hedgehog inh)
COc1c(C=O)c(O)cc2c1C(=O)c1ccccc1C2=O	NOMO-1 viab 96
NC(=O)c1cc(-c2ccccc2)sc1NC(=O)Cn1cnc2scc(-c3ccccc3)c2c1=O	none (no result: Hedgehog inh)
C[C@@H]1CN([C@@H](C)CO)C(=O)Cc2cc(NC(=O)CCCCCC(=O)Nc3ccccc3N)ccc2O[C@@H]1CN(C)Cc1ccccc1	NOMO-1 viab 113 (no result: Hedgehog inh)
C[C@@H]1CN([C@@H](C)CO)C(=O)c2cccc(NC(=O)C3CCOCC3)c2O[C@H]1CN(C)S(=O)(=O)c1ccc(Cl)cc1	none
C[C@@H]1CN([C@@H](C)CO)C(=O)Cc2cc(NC(=O)Nc3ccccc3)ccc2O[C@@H]1CN(C)Cc1ccc(C(F)(F)F)cc1	NOMO-1 viab 119
C[C@@H]1CN([C@H](C)CO)C(=O)c2cccc(NC(=O)C3CCOCC3)c2O[C@@H]1CN(C)S(C)(=O)=O	none
COc1ccc(CN(C)C[C@H]2Oc3c(NC(=O)Nc4ccccc4)cccc3C(=O)N([C@@H](C)CO)C[C@H]2C)cc1	none
C[C@@H]1CN([C@H](C)CO)C(=O)c2cccc(NC(=O)Nc3ccc4c(c3)OCO4)c2O[C@@H]1CN(C)C(=O)Nc1ccc(F)cc1	none
CC(C)(C)c1cc(O)c(C(C)(C)C)cc1O	NOMO-1 viab 114.3, Hedgehog inh 90.3
COc1ccc(CCNC(=O)c2ccc(-c3cccc(C(F)(F)F)c3)o2)cc1OC	none (no result: Hedgehog inh)
C[C@@H]1CN([C@@H](C)CO)C(=O)Cc2cc(NS(=O)(=O)c3cccs3)ccc2O[C@@H]1CN(C)Cc1ccc(Oc2ccccc2)cc1	NOMO-1 viab 97
C=C1C(=O)O[C@@H]2C[C@@]3(C)[C@@H](O)C[C@@H](O)C(=C)[C@@H]3C[C@H]12	NOMO-1 viab 83
N#C/C(=N\O)C(=O)c1ccco1	none
O=C1c2ccccc2-c2c(NCCc3ccccc3)c(=O)[nH]c3cccc1c23	NOMO-1 viab 115.0
Cc1ccc(S(=O)(=O)Nc2ccc3c(c2)C(=O)N([C@H](C)CO)C[C@H](C)[C@H](CN(C)C(=O)NC2CCCCC2)O3)cc1	none
COc1ccc(S(=O)(=O)N(C)C[C@@H]2Oc3ccc(NS(=O)(=O)c4cccs4)cc3C(=O)N([C@H](C)CO)C[C@H]2C)cc1	none (no result: Hedgehog inh)
C[C@@H]1CN([C@@H](C)CO)C(=O)Cc2cc(NC(=O)Nc3ccc(C(F)(F)F)cc3)ccc2O[C@@H]1CN(C)Cc1ccc(-c2ccccc2)cc1	none
COc1ccc(S(=O)(=O)N(C)C[C@H]2Oc3ccc(NS(=O)(=O)c4cn(C)cn4)cc3CC(=O)N([C@@H](C)CO)C[C@@H]2C)cc1	none
C=C1C(=O)O[C@H]2[C@H]1C[C@H](OC(=O)/C(C)=C\C)/C(C)=C\CC[C@@]1(C)O[C@@H]21	NOMO-1 viab 120.9
C[C@@H]1CN([C@H](C)CO)C(=O)Cc2cc(NC(=O)CCCCCC(=O)Nc3ccccc3N)ccc2O[C@H]1CN(C)Cc1ccncc1	none (no result: Hedgehog inh)
Cc1noc(C)c1S(=O)(=O)Nc1cccc2c1O[C@@H](CN(C)Cc1ccc(C(=O)Nc3ccccc3N)cc1)[C@@H](C)CN([C@H](C)CO)C2=O	NOMO-1 viab 83 (no result: Hedgehog inh)
COC(=O)c1c(NC(=O)CCN2C(=O)c3ccccc3C2=O)sc(C)c1-c1ccccc1	none (no result: Hedgehog inh)
C[C@@H]1CN([C@@H](C)CO)C(=O)c2cc(NC(=O)Cc3cn(C)c4ccccc34)ccc2O[C@@H]1CN(C)Cc1ccc(C(F)(F)F)cc1	NOMO-1 viab 106
COc1cc(C(=O)NC(C)C(=O)O)cc(OC)c1OC (stereo not given)	none (no result: Hedgehog inh)
N#CCCSc1nnc(-c2cccnc2)n1Cc1ccccc1	none (no result: Hedgehog inh)
Cc1nn(CC(O)COc2ccc(C(=O)c3ccccc3)cc2)c(C)c1Br (stereo not given)	none (no result: Hedgehog inh)
CCc1cccc(C)c1NC(=O)CSc1nc2sc3c(c2c(=O)n1C)CCC(C)C3 (stereo not given)	NOMO-1 viab 95 (no result: Hedgehog inh)

Assay outcomes from PubChem BioAssay.
